# Compounds with a hit are over-represented: about 3.4% of the library has one in this group of screens.
# TEAD-YAP block – TEAD-YAP interaction inhibition. HEK-TIYL cells, TEAD-Gal4/YAP UAS-luciferase luminescence. inhibition, % at 9.12 µM. 1.4% of 640,000 active. AID 1259422; in the data active means inhibition above about 32%;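 further: 0% = median of test compound wells and 100% = reference inhibitor wells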
# MITF primary – inhibitors of human MITF. 0.91% of 650,000 active. O75030. AID 1259374. inhibition, % at 2.6 µM. AlphaScreen MITF homodimerization, bead proximity signal; in the data active means inhibition above about 50%;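 further: 0% = vehicle wells with protein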
# Target sequence (O75030 whole entry, looked up): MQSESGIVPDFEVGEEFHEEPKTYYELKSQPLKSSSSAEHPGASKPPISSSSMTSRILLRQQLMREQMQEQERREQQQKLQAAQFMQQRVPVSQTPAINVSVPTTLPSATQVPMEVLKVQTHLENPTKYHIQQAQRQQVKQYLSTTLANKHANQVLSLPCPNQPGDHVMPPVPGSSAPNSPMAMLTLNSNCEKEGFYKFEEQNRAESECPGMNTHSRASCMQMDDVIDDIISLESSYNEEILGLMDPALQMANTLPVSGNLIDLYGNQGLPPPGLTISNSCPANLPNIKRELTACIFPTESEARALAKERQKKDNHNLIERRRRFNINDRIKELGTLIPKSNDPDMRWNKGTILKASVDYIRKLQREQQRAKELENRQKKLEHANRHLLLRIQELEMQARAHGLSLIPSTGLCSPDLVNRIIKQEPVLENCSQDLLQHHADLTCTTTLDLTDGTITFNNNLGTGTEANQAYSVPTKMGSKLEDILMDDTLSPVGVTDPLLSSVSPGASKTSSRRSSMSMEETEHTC
# FBW7 act – human FBW7 E3 ligase activation, primary screen. Q969H0. AlphaScreen FBW7–phospho-cyclin E peptide binding, activator screen. normalized activity (activation), % at 26.1 µM. 0.13% of 650,000 active. AID 1259310; in the data active means normalized activity above about 1.9%;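 further: purified mutant Fbw7 with reduced substrate affinity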
# GPR151 ag – activators of human GPR151; PathHunter beta-arrestin GPR151 cells, luminescence; AID 1508602; Q8TDV0; 1% of 650,000 active; activation, % at 11.2 µM; in the data active means activation above about 4.9%;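 further: 0% = median of compound wells and 100% = cells with positive control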
# * = called active by the depositor.
SMILES,TEAD-YAP block,MITF primary,FBW7 act,GPR151 ag
O=C(c1ccccc1)n1c(=S)nc2ccccn21,40*,14,0,-2
Cn1c(=N)n(CC(=O)c2ccccc2)c2ccccc21,45*,5,0,-1
c1ccc(-n2cnc3c(NCc4nc5ccccc5[nH]4)nc(-c4csc5ccccc45)nc32)cc1,-10,-3,6.9*,-1
CC(C)n1cnc2c(NCc3cccnc3)nc(N3CCCC3CO)nc21 (stereo not drawn),33*,-3,0,-1
CCOC(=O)C(NC(=O)c1ccc(N2CC3CC(C2)c2cccc(=O)n2C3)c(NC(=O)c2cccc(C(F)(F)F)c2)c1)C(=O)OCC (stereo not drawn),2,25,0,-1
Cc1ccc(-c2cc(=O)c3cc(Cl)ccc3o2)cc1,-59,-9,0,4
O=C(CSCC(=O)Nc1ccccn1)Nc1ccc2ccccc2c1,-15,0,0,-1
CC[n+]1ccc(/C=C/c2cccc(OC)c2OC)cc1,34*,2,0,0
CN1CCC(=NNC(=O)c2cc(O)c(O)c(O)c2)CC1,-2,83*,0,0
COc1ccc(/C=C/C(=O)NCCCN2CCC(N(C)C3CCCCC3C)CC2)cc1 (stereo not drawn),1,-1,0,1
CCOC(=O)c1cnc(SCC(=O)Nc2cc(Cl)ccc2OC)nc1N,10,19,0,0
COc1ccc(-c2ccc(S(=O)(=O)N3CCOCC3)cc2)cc1,-1,11,0,0
O=C(Nc1cc(C(F)(F)F)ccc1Cl)c1ccc(Cl)c([N+](=O)[O-])c1,45*,2,0,-1
CC(=O)c1c(C)[nH]c(C(=O)N2CCN(c3cc(Cl)ccc3C)CC2)c1C,-2,8,0,-1
COc1ccc(/C=N/NC(=O)c2cc(-c3ccc(OC)cc3)n[nH]2)cc1,33*,4,0,-1
c1cc(-c2cncc(N3CCOCC3)c2)nc(Nc2ccc(-n3cncn3)cc2)n1,8,16,1,-2
O=C(NCCOc1ccccc1)c1cccc(Nc2ccc(-n3ccnc3)cc2)n1,61*,11,0,2
CCCNC(=O)c1cnc(Nc2nccc3ccccc23)s1,-51,-1,0,-1
Cc1ccc(NC(=O)C2CC3CCCN3C23C(=O)N(C)c2ccccc23)cc1C (stereo not drawn),6,-22,0,0
Cc1ccc(N2C(=O)CC(NC34CC5CC(CC(C5)C3)C4)C2=O)cc1 (stereo not drawn),-6,-1,0,-1
CN(CC(=O)Nc1ccc(C(N)=O)cc1)CC(=O)Nc1ccccc1Cl,-5,-11,0,1
COc1ccc(Nc2nc(-c3ccccn3)cs2)cc1,43*,11,-2,-5
COc1cc(Nc2nc(Nc3ccccc3)nc3c2ncn3Cc2ccc(C(F)(F)F)cc2)cc(OC)c1OC,3,3,0,-1
CC(C)CCN1C(=O)CCc2cc(NC(=O)NCc3ccc(F)cc3)ccc21,3,0,0,1
O=C(Nc1ccc(OC(F)(F)F)cc1)c1nn2c(C(F)(F)F)cc(-c3cccs3)nc2c1Cl,2,0,0,0
SMILES,TEAD-YAP block,MITF primary,FBW7 act,GPR151 ag
CC(=O)Nc1ccc2nc(SCC(=O)NCc3ccccc3)sc2c1,38*,19,0,-2
Cc1cccc2c(Nc3ccc4c(c3)OCO4)nc(CN(C)Cc3ccccn3)nc12,-8,-1,0,-1
O=S(=O)(NCc1ccncc1)c1ccc(Br)cc1Br,32*,5,0,1
COc1cccc(C(=O)N2CCN(Cc3cc(OC)ccc3OC)CC2)c1,3,45,1,0
Cc1cc(C(=O)N2CCCC(c3nc(-c4ccncc4)ncc3-c3ccccc3C)C2)no1 (stereo not drawn),58*,-7,0,1
O=C(Nc1ccc(-c2cn[nH]n2)cc1)C1COc2ccc(F)cc2C1 (stereo not drawn),34*,0,0,2
Oc1ccc(C2CC(c3c(O)ccc4ccccc34)=NN2)cc1 (stereo not drawn),88*,-1,0,-10
CCOC(=O)CS(=O)(=O)c1ccc(C(=O)N2CCN(c3cccc(C)c3C)CC2)cc1[N+](=O)[O-],34*,-3,0,1
O=C(Nc1cccc2c1OCO2)c1nn2c(C(F)(F)F)cc(-c3ccc(Br)cc3)nc2c1Cl,12,8,0,0
CC(=O)Nc1ccc(CN2CCc3nnc(C(C)NC(=O)c4ccco4)n3CC2)cc1 (stereo not drawn),8,2,1,-1
O=c1cc2oc3cc(O)c(O)cc3c(-c3ccc([N+](=O)[O-])o3)c-2cc1O,6,106*,0,-1
Cc1ccccc1-n1c(SCc2ccccc2F)nc2[nH]ncc2c1=O,-30,2,0,-1
COc1ccc(CNS(=O)(=O)c2ccc(OC)c(Br)c2)cc1,2,-16,1,-1
CS(=O)(=O)c1ccccc1C(=O)Nc1nc(-c2ccc(C#N)cc2)cs1,34*,4,0,0
O=c1/c(=C\c2ccc(Cl)cc2)sc2n1CCCN=2,-65,5,0,0
OC(CNCC1CCCCC1)COc1ccccc1 (stereo not drawn),-5,-5,0,0
COc1cccc(C(=O)NCc2nnc(SCC(=O)N3N=C(c4cccs4)CC3c3ccc(C)cc3)n2-c2cccc(C)c2)c1 (stereo not drawn),-10,-8,0,1
CC(=O)NC1=NN(C(C)=O)C(C)(c2ccc(OC(C)=O)cc2)S1 (stereo not drawn),66*,9,0,1
COc1cccc(/C=C2/NC(=S)NC2=O)c1O,41*,-2,0,0
CC(=O)Nc1ccc(Nc2nc(Nc3ccncc3)nc3c2ncn3-c2ccccc2)cc1,45*,-14,3.4*,-2
O=C(Nc1ccc2c(c1)CN(C(=O)Cn1cncn1)CC2)c1ccccc1Cl,47*,4,0,-1
CCCOc1ccc(C2C(C(=O)OC)=CN(CCC)C=C2C(=O)OC)cc1,-5,6,3.0*,2
O=C(CSc1nnc(-c2ccccc2Br)o1)Nc1nccs1,-34,7,-1,0
Cc1cc(C2C(C#N)=C(N)N(c3ccccc3Cl)C3=C2C(=O)CCC3)c(C)s1 (stereo not drawn),4,7,0,-2
COc1cc(NS(=O)(=O)c2ccccc2)c(OC)cc1Cl,3,-4,0,1
SMILES,TEAD-YAP block,MITF primary,FBW7 act,GPR151 ag
C=CCOc1ccc(C2C(C(=O)OCC)=C(C)N=c3s/c(=C/c4ccc(Br)o4)c(=O)n32)cc1OCC (stereo not drawn),9,13,0,1
c1ccc(CN2CCC(Nc3nc(Nc4ccc(-n5ccnc5)cc4)nc4c3ncn4-c3ccsc3)CC2)cc1,42*,13,0,0
COc1ccc(-c2nn(-c3ccccc3C)cc2CN2CCN(C(C)=O)CC2)cc1F,2,14,0,5
COc1cccc(/C=N/Nc2ccc([N+](=O)[O-])cn2)c1O,66*,-12,8.6*,-5
O=C(Cn1nc(-c2ccoc2)oc1=O)NC(c1ccccc1)c1ccccc1,-12,-3,0,3
CCSc1nnc(C2CCN(CC(=O)Nc3cccc4ccccc34)CC2)n1C,4,1,2.8*,-1

# Assay outcomes from PubChem BioAssay.
